# According to article PMC8384837, “Expanding the binding specificity for RNA recognition by a PUF domain”:
# Assays:
# Test in all cases: yeast three-hybrid, YBZ-1, SC-Leu-His + 0.5 mM 3-AT, 4 days
# Details in all cases: tags: N-Gal4 AD-HA kept; label: inside an RPR1-promoter hybrid RNA with tandem MS2 sites; ssRNA
# PUM1 PUF domain R2-RRV = PUM1 PUF domain R2-RRV (Homo sapiens, UniProt Q14671 828-1176, N899R;Y900R;Q903V)
# Method in brief: (§1)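 A centromeric plasmid in strain YBZ-1 co-expressed Pumilio-1 PUF domain libraries, randomized at the three base-contacting residues of each repeat, with matching RNA elements; the strain carries a LexA–MS2 coat fusion and a HIS3 reporter. After four days on SC-Leu (input) or SC-Leu-His + 0.5 mM 3-AT (selection), the repeat regions were PCR-amplified and Illumina-sequenced. The interaction score is the log change in variant frequency from input to selection, using log2 and a pseudocount of 1 where absent.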
# PUM1 PUF domain R3-TRV = PUM1 PUF domain R3-TRV (Homo sapiens, UniProt Q14671 828-1176, C935T;Q939V)
# Method in brief: as §1
# PUM1 PUF domain R3-LRL = PUM1 PUF domain R3-LRL (Homo sapiens, UniProt Q14671 828-1176, C935L;Q939L)
# Method in brief: as §1
# PUM1 PUF domain R4-SRS = PUM1 PUF domain R4-SRS (Homo sapiens, UniProt Q14671 828-1176, N971S;H972R;Q975S)
# Method in brief: as §1
# PUM1 PUF domain R1-KYV = PUM1 PUF domain R1-KYV (Homo sapiens, UniProt Q14671 828-1176, S863K;R864Y;Q867V)
# Method in brief: as §1
# PUM1 PUF domain R4-QPC = PUM1 PUF domain R4-QPC (Homo sapiens, UniProt Q14671 828-1176, N971Q;H972P;Q975C)
# Method in brief: as §1
# PUM1 PUF domain R5-RSS = PUM1 PUF domain R5-RSS (Homo sapiens, UniProt Q14671 828-1176, C1007R;R1008S;Q1011S)
# Method in brief: as §1
# PUM1 PUF domain R5-KNL = PUM1 PUF domain R5-KNL (Homo sapiens, UniProt Q14671 828-1176, C1007K;R1008N;Q1011L)
# Method in brief: as §1
# PUM1 PUF domain R5-RCD = PUM1 PUF domain R5-RCD (Homo sapiens, UniProt Q14671 828-1176, C1007R;R1008C;Q1011D)
# Method in brief: as §1
# PUM1 PUF domain R5-KRA = PUM1 PUF domain R5-KRA (Homo sapiens, UniProt Q14671 828-1176, C1007K;Q1011A)
# Method in brief: as §1
# PUM1 PUF domain R8-KFM = PUM1 PUF domain R8-KFM (Homo sapiens, UniProt Q14671 828-1176, N1122K;Y1123F;Q1126M)
# Method in brief: as §1
# PUM1 PUF domain R8-RFA = PUM1 PUF domain R8-RFA (Homo sapiens, UniProt Q14671 828-1176, N1122R;Y1123F;Q1126A)
# Method in brief: as §1
# PUM1 PUF domain R6-FYK = molecular target: T1, PUM1 PUF domain R6-FYK (Homo sapiens, UniProt Q14671 828-1176, N1043F;Q1047K)
# T1 sequence: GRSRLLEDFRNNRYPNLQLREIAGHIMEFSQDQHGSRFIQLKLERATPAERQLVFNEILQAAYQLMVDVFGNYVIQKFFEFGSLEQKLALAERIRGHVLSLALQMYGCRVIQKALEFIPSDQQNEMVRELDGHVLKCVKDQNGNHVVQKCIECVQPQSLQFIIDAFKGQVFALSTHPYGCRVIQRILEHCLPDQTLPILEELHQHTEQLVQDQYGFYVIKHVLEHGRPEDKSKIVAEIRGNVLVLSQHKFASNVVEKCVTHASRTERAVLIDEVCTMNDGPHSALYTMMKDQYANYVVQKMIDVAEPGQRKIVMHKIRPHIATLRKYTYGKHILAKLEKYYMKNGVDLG
# Method in brief: as §1
# PUM1 PUF domain R5-RGN = PUM1 PUF domain R5-RGN (Homo sapiens, UniProt Q14671 828-1176, C1007R;R1008G;Q1011N)
# Method in brief: as §1
# PUM1 PUF domain R3-SRW = PUM1 PUF domain R3-SRW (Homo sapiens, UniProt Q14671 828-1176, C935S;Q939W)
# Method in brief: as §1
# PUM1 PUF domain R4-DRI = PUM1 PUF domain R4-DRI (Homo sapiens, UniProt Q14671 828-1176, N971D;H972R;Q975I)
# Method in brief: as §1
# PUM1 PUF domain R3-SSQ = PUM1 PUF domain R3-SSQ (Homo sapiens, UniProt Q14671 828-1176, C935S;R936S)
# Method in brief: as §1
# PUM1 PUF domain R3-VCI = PUM1 PUF domain R3-VCI (Homo sapiens, UniProt Q14671 828-1176, C935V;R936C;Q939I)
# Method in brief: as §1
# PUM1 PUF domain R7-MSG = PUM1 PUF domain R7-MSG (Homo sapiens, UniProt Q14671 828-1176, S1079M;N1080S;E1083G)
# Method in brief: as §1
# PUM1 PUF domain R3-QRI = PUM1 PUF domain R3-QRI (Homo sapiens, UniProt Q14671 828-1176, C935Q;Q939I)
# Method in brief: as §1
sequence,measurement,setting,value
GGCUAGAACUAGUGGAUCCCCCGGCGCCCGGCGGCUCGAGCCCGGGUAAGUGUAAAGAGUCUGCAUGCCGCCGGGCGCCAUGCCUGCAGGUCGACUCUAGAAAACAUG,binding signal,PUM1 PUF domain R2-RRV,2.5 log2 enrichment (interaction score)
GGCUAGAACUAGUGGAUCCCCCGGCGCCCGGCGGCUCGAGCCCGGGUAAGUGUAAUUAGUCUGCAUGCCGCCGGGCGCCAUGCCUGCAGGUCGACUCUAGAAAACAUG,binding signal,PUM1 PUF domain R3-TRV,2.79 log2 enrichment (interaction score)
same,binding signal,PUM1 PUF domain R3-LRL,0.28 log2 enrichment (interaction score)
GGCUAGAACUAGUGGAUCCCCCGGCGCCCGGCGGCUCGAGCCCGGGUAAGUGUACAUAGUCUGCAUGCCGCCGGGCGCCAUGCCUGCAGGUCGACUCUAGAAAACAUG,binding signal,PUM1 PUF domain R4-SRS,1.59 log2 enrichment (interaction score)
GGCUAGAACUAGUGGAUCCCCCGGCGCCCGGCGGCUCGAGCCCGGGUAAGUGUAAAUUGUCUGCAUGCCGCCGGGCGCCAUGCCUGCAGGUCGACUCUAGAAAACAUG,binding signal,PUM1 PUF domain R1-KYV,2.06 log2 enrichment (interaction score)
GGCUAGAACUAGUGGAUCCCCCGGCGCCCGGCGGCUCGAGCCCGGGUAAGUGUAUAUAGUCUGCAUGCCGCCGGGCGCCAUGCCUGCAGGUCGACUCUAGAAAACAUG,binding signal,PUM1 PUF domain R4-QPC,2.52 log2 enrichment (interaction score)
same,binding signal,PUM1 PUF domain R4-SRS,0.95 log2 enrichment (interaction score)
GGCUAGAACUAGUGGAUCCCCCGGCGCCCGGCGGCUCGAGCCCGGGUAAGUGUCAAUAGUCUGCAUGCCGCCGGGCGCCAUGCCUGCAGGUCGACUCUAGAAAACAUG,binding signal,PUM1 PUF domain R5-RSS,2.89 log2 enrichment (interaction score)
same,binding signal,PUM1 PUF domain R5-KNL,4.73 log2 enrichment (interaction score)
same,binding signal,PUM1 PUF domain R5-RCD,3.7 log2 enrichment (interaction score)
same,binding signal,PUM1 PUF domain R5-KRA,2.92 log2 enrichment (interaction score)
GGCUAGAACUAGUGGAUCCCCCGGCGCCCGGCGGCUCGAGCCCGGGUAAGCGUAAAUAGUCUGCAUGCCGCCGGGCGCCAUGCCUGCAGGUCGACUCUAGAAAACAUG,binding signal,PUM1 PUF domain R8-KFM,2.54 log2 enrichment (interaction score)
same,binding signal,PUM1 PUF domain R8-RFA,5.73 log2 enrichment (interaction score)
GGCUAGAACUAGUGGAUCCCCCGGCGCCCGGCGGCUCGAGCCCGGGUAAGUGUAAAUAGUCUGCAUGCCGCCGGGCGCCAUGCCUGCAGGUCGACUCUAGAAAACAUG,binding signal,PUM1 PUF domain R8-KFM,2.58 log2 enrichment (interaction score)
same,binding signal,PUM1 PUF domain R4-QPC,0.51 log2 enrichment (interaction score)
same,binding signal,PUM1 PUF domain R3-TRV,2.47 log2 enrichment (interaction score)
same,binding signal,PUM1 PUF domain R8-RFA,5.72 log2 enrichment (interaction score)
same,binding signal,PUM1 PUF domain R6-FYK,5.82 log2 enrichment (interaction score)
same,binding signal,PUM1 PUF domain R5-RGN,0.69 log2 enrichment (interaction score)
same,binding signal,PUM1 PUF domain R3-SRW,2.61 log2 enrichment (interaction score)
same,binding signal,PUM1 PUF domain R4-DRI,5.23 log2 enrichment (interaction score)
same,binding signal,PUM1 PUF domain R4-SRS,3.11 log2 enrichment (interaction score)
same,binding signal,PUM1 PUF domain R3-SSQ,2.66 log2 enrichment (interaction score)
same,binding signal,PUM1 PUF domain R3-VCI,2.74 log2 enrichment (interaction score)
GGCUAGAACUAGUGGAUCCCCCGGCGCCCGGCGGCUCGAGCCCGGGUAAGUUUAAAUAGUCUGCAUGCCGCCGGGCGCCAUGCCUGCAGGUCGACUCUAGAAAACAUG,binding signal,PUM1 PUF domain R7-MSG,3.37 log2 enrichment (interaction score)
GGCUAGAACUAGUGGAUCCCCCGGCGCCCGGCGGCUCGAGCCCGGGUAAGUGUUAAUAGUCUGCAUGCCGCCGGGCGCCAUGCCUGCAGGUCGACUCUAGAAAACAUG,binding signal,PUM1 PUF domain R5-RSS,2.86 log2 enrichment (interaction score)
same,binding signal,PUM1 PUF domain R5-RGN,2.27 log2 enrichment (interaction score)
same,binding signal,PUM1 PUF domain R5-RCD,2.68 log2 enrichment (interaction score)
same,binding signal,PUM1 PUF domain R5-KRA,0.81 log2 enrichment (interaction score)
GGCUAGAACUAGUGGAUCCCCCGGCGCCCGGCGGCUCGAGCCCGGGUAAGUGUAAGUAGUCUGCAUGCCGCCGGGCGCCAUGCCUGCAGGUCGACUCUAGAAAACAUG,binding signal,PUM1 PUF domain R3-TRV,1.18 log2 enrichment (interaction score)
same,binding signal,PUM1 PUF domain R3-QRI,3.99 log2 enrichment (interaction score)
same,binding signal,PUM1 PUF domain R3-LRL,2.89 log2 enrichment (interaction score)
